This is an account of results in PubChem BioAssay (Tox21).

The structures appear in SMILES notation. Records with an inconclusive call do not appear. Values without a mark were called inactive. Activity calls are given as the source filed them. Unless noted, calls follow the shape of the full dose curve.
% is scaled to controls: 0 for no effect and ±100 for the full control effect.

Thyrotropin receptor (Homo sapiens), sequence (P16473 whole entry, looked up): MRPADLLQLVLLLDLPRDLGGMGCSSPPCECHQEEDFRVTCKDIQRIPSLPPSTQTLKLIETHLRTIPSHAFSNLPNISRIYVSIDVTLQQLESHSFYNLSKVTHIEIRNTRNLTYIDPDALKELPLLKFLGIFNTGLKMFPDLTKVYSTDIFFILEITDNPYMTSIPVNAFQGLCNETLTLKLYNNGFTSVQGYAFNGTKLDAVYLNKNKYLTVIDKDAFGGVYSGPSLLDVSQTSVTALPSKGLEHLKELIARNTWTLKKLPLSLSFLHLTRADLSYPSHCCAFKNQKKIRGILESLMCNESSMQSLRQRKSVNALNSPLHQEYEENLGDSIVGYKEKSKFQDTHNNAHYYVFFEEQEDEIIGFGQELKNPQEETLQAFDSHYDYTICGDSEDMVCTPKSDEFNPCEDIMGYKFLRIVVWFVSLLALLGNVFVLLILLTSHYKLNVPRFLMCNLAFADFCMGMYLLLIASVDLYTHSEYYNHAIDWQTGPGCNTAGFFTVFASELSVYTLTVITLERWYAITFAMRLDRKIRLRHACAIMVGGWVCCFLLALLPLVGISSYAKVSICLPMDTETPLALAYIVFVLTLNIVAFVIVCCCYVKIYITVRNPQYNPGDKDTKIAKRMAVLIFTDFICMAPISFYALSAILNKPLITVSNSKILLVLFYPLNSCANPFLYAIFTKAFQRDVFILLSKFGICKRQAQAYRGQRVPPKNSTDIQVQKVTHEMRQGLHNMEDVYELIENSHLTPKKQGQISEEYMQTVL

System in one experiment: not listed separately
The experiment in a line: qHTS assay to identify small molecule antagonists of the estrogen related receptor signaling pathway with the pleiotropic PPARgamma coactivator (PGC) from Tox21 10K library (AID 1224841; call rule not given here; also: actives are mostly falling curves and most rising ones were filed inactive; nearly all actives have a fitted effect of over 50% in size; also: potency is read from the fitted curve at half-maximal effect). Particulars: PGC/ERR reporter cell line, ONE-Glo luciferase, 18 h; series mostly up to 92.4 µM; activity, negative = inhibition: at the top concentration. In short, it runs like this: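 PGC/ERR reporter cells were seeded at 2,000 cells/well and held 6 hours at 37 C/5% CO2 before pin-tool addition of compounds in DMSO. After 18 hours at 37 C, One-Glo was added and luminescence read after 30 minutes at room temperature.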
On the technique in general: In qHTS, concentration-response curves come from the screen itself.
In the case of `Cn1c(=O)cc(Oc2ccc(F)cc2F)c2cnc(NCC(C)(C)O)nc21`, the Potency was 34.4 µM (active).

For the molecule `O=S(=O)(Oc1ccc(Cl)cc1)c1ccccc1`, the “activity, negative = inhibition” value is 5.74%.

As for `CC(=O)[O][Al]`, the “activity, negative = inhibition” value was -2.06%.

Take `Nc1cc(C(=O)O)c(O)c(S(=O)(=O)O)c1`: the “activity, negative = inhibition” value is 1.77%.

Consider `CN1C[C@H]2c3ccccc3Oc3ccc(Cl)cc3[C@@H]2C1`, for which the “activity, negative = inhibition” value was 14.4% [at 42.5 µM].

System in another experiment: not listed separately
The experiment in a line: qHTS assay to identify small molecule agonists of the estrogen related receptor signaling pathway with the pleiotropic PPARgamma coactivator (PGC) from Tox21 10K library (AID 1224842; active = well fitted activation curve with a large enough effect in the repeat runs; also: nearly all actives have a fitted effect of over 15% in size; also: potency is read from the fitted curve at half-maximal effect). The note with it: PGC/ERR reporter cell line, luciferase ONE-Glo, 18 h; series mostly up to 92.4 µM; activation: at the top concentration. In short, it runs like this:
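Luminescence from One-Glo (30 min, room temperature) measured after PGC/ERR cells had 18 h at 37 C with pinned compound (23 nL in DMSO). Cells had been seeded at 2,000 per well and pre-incubated 6 h.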
Turning to `CN(C)C(=O)NC1(c2ccccc2)CCN(CC[C@@]2(c3ccc(F)c(F)c3)CN(C(=O)c3ccccc3)CCO2)CC1`, the “activation” value is -10.6%.

In the case of `Cn1c(=O)cc(Oc2ccc(F)cc2F)c2cnc(NCC(C)(C)O)nc21`, the “activation” value was -17.1%.

`C=CC(=O)OCCOc1ccccc1`: the Potency is 68.5 µM (active).

As to `CCCCCCCCCCCCCCOS(=O)(=O)O`, the “activation” value is 7.24%.

In the case of `O=S(=O)(Oc1ccc(Cl)cc1)c1ccccc1`, the “activation” value is 1.69%.

On to `CC(=O)[O][Al]`, for which the “activation” value was -0.716%.

In the case of `OC(C#CCN1CCCC1)(c1ccccc1)c1ccccc1`, the “activation” value was -0.849% [at 42.5 µM].

As to `CC(C)C[C@H]1C(=O)N2CCC[C@H]2[C@]2(O)O[C@](NC(=O)[C@@H]3C=C4c5cccc6[nH]c(Br)c(c56)C[C@H]4N(C)C3)(C(C)C)C(=O)N12`, the “activation” value is -24.9% [at 42.5 µM].

As for `Nc1cc(C(=O)O)c(O)c(S(=O)(=O)O)c1`, the “activation” value is 0.0216%.

With `CN1C[C@H]2c3ccccc3Oc3ccc(Cl)cc3[C@@H]2C1`, the “activation” value is 4.36% [at 42.5 µM].

For `CCCCC(CC)CN1C(=O)C2C3C=CC(C3)C2C1=O` (centres undefined), the “activation” value was -10.2%.

On to `CCCCC/C=C\C/C=C\CCCCCCCC(=O)NC(C)c1ccccc1` (centres undefined), for which the “activation” value was -13.8% [at 42.5 µM].

The next experiment has as its target Thyrotropin receptor (Homo sapiens) (UniProt P16473). The experiment in a line: qHTS assay to identify small molecule agonists of the thyroid stimulating hormone receptor (TSHR) signaling pathway (AID 1224843). Also: nearly all actives have a fitted effect of over 45% in size. The note with it: TSHR-HEK293 cells, cAMP HTRF, agonist mode, 30 min; series mostly up to 92.4 µM; activation: at the top concentration. A digest of the protocol: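 HEK293 cells stably bearing the thyrotropin receptor were plated at 800 cells/well and challenged with compound (30 min, RT). Accumulated cAMP was quantified via cAMP-d2 competing for cryptate-tagged antibody.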
With `CN(C)C(=O)NC1(c2ccccc2)CCN(CC[C@@]2(c3ccc(F)c(F)c3)CN(C(=O)c3ccccc3)CCO2)CC1`, the “activation” value was -0.526%.

For the molecule `CC/C=C\CCOC(=O)CC`, the “activation” value was 3.41%.

Turning to `C=C(C)C(=O)OCCO`, the “activation” value is -6.41%.

With `CCOc1ccc(N=Nc2ccc(/C=C/c3ccc(N=Nc4ccc(OCC)cc4)cc3S(=O)(=O)O)c(S(=O)(=O)O)c2)cc1`, the “activation” value is 3.4%.

Take `CCCCCCCCCCCc1ccccc1`: the “activation” value was 0.711%.

As to `Nc1ccc(S(=O)(=O)Nc2ccccc2)cc1`, the “activation” value is -6.84% [at 42.5 µM].

For the molecule `C=CC(=O)OCCOc1ccccc1`, the “activation” value is 3.22%.

On to `C/C=C/C=C/CO`, for which the “activation” value is -11.2%.

As for `O=S(=O)(Oc1ccc(Cl)cc1)c1ccccc1`, the “activation” value is -21.9%.

Take `CCCCO`: the “activation” value was 3.14%.

Turning to `CN1CCN(C(c2ccccc2)c2ccccc2)CC1`, the “activation” value is 2.05% [at 42.5 µM].

As for `OC(C#CCN1CCCC1)(c1ccccc1)c1ccccc1`, the “activation” value was 7.05% [at 42.5 µM].

`CNCCCCOc1ccccc1Cc1ccccc1`: the “activation” value is -1.57% [at 42.5 µM].

Regarding `CC(C)C[C@H]1C(=O)N2CCC[C@H]2[C@]2(O)O[C@](NC(=O)[C@@H]3C=C4c5cccc6[nH]c(Br)c(c56)C[C@H]4N(C)C3)(C(C)C)C(=O)N12`, the “activation” value is -0.0563% [at 42.5 µM].

Consider `Nc1cc(C(=O)O)c(O)c(S(=O)(=O)O)c1`, for which the “activation” value is -9.1%.

As for `CC(=O)OC[C@H]1O[C@@H](n2ncc(=O)[nH]c2=O)[C@H](OC(C)=O)[C@@H]1OC(C)=O`, the “activation” value is 5.11% [at 42.5 µM].

Consider `Cc1[nH]c(C)c(Cl)c(=O)c1Cl`, for which the activation was 2.76% [at 19 µM].

For the molecule `CN1C[C@H]2c3ccccc3Oc3ccc(Cl)cc3[C@@H]2C1`, the “activation” value was 3.07% [at 42.5 µM].

As for `CC(=O)NO`, the “activation” value is 7.99% [at 42.5 µM].

For the molecule `CCCCC/C=C\C/C=C\CCCCCCCC(=O)NC(C)c1ccccc1` (centres undefined), the “activation” value was -14.6% [at 42.5 µM].

As for `O=[N+]([O-])c1ccc2[nH]ncc2c1`, the “activation” value is -3.6%.

For `NCC(=O)CCC(=O)O`, the “activation” value is -4.29% [at 42.5 µM].
